Reference: article PMC4336329 (PLoS ONE, 2015)
Out of some 310,000 compounds screened, about 14,000 (4.5%) showed an effect of 50% or more. The effect is printed as a negative number. This excerpt belongs to a sample that is enriched for strong results.

The compounds below were run against human ether-à-go-go-related gene (hERG) potassium channel (human, UniProt Q12809) (assay: primary screen, population patch clamp on CHO cells stably expressing hERG; higher = less effect of the substance).
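Further: peak tail current of the secondary pulse compared with the same well before compound.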

Sequence of human ether-à-go-go-related gene (hERG) potassium channel (Q12809 whole entry, looked up): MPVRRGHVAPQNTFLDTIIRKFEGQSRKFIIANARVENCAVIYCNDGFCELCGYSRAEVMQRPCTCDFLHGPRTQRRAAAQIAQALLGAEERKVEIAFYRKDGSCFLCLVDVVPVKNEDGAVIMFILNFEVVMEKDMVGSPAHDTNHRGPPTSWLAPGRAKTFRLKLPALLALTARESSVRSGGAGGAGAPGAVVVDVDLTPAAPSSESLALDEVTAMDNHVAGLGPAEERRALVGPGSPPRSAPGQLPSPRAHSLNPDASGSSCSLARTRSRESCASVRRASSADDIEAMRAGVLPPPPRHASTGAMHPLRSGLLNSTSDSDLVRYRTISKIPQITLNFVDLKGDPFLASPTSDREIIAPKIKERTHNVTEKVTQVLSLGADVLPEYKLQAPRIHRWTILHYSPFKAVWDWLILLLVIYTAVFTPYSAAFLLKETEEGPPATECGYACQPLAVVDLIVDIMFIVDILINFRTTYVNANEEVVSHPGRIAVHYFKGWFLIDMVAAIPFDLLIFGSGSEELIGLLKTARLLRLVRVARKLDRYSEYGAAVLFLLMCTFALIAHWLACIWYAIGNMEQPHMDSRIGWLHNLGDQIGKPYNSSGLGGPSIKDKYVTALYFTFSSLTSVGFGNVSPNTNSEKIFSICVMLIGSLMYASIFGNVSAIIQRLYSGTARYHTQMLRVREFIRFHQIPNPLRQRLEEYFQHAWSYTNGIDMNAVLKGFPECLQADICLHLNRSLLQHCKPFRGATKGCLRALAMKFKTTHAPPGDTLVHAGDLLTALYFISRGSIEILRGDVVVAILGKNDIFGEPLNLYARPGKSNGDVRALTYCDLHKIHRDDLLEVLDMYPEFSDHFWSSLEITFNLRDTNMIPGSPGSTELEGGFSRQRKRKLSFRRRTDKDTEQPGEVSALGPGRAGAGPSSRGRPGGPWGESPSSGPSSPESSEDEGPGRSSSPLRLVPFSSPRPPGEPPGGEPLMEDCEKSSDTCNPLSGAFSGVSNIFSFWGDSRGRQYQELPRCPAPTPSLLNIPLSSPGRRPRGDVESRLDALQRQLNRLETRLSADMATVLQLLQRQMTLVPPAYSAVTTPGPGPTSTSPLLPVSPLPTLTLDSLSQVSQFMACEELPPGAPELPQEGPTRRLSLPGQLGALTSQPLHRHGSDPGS

SMILES	hERG current change (%, negative = inhibition) at 10uM [%]
COc1ccc(O)c(CN2CCN(C/C=C/c3ccccc3)CC2)c1	-51.9
O=C(C1CC(=O)N(c2ccccc2)C1)N1CCCCCC1 (stereo not shown)	13
Cc1ccc(S(=O)(=O)Nc2cc(C(=O)O)ccc2N2CCCCC2)cc1	9.4
Cc1ccc(S(=O)(=O)N2CCN(S(C)(=O)=O)C2c2ccccc2)cc1 (stereo not shown)	-37.2
O=C(CSc1nnc(-c2ccc(Br)cc2)n1CCc1ccccc1)NC1CCS(=O)(=O)C1 (stereo not shown)	-86.8
CCOc1ccccc1OCC(=O)Nc1cc(S(=O)(=O)N2CCCCC2)ccc1OC	-16
Cc1ccc(CNC(=O)CN2C(=O)COc3ccc(S(=O)(=O)N4CCCCC4)cc32)o1	16
COC(=O)c1c(C)oc2ccc(NS(=O)(=O)c3cccs3)cc12	-2.42
Br.O=C(N=c1nc2ccccn2s1)c1ccccc1	14.1
O=C(c1cnc2sccn2c1=O)N1CCN(c2ccccc2Cl)CC1	-2.33
CC(C)OCCCNC(=O)c1cc(-c2cccnc2)nc2ccccc12	-21.4
CC1CN(c2nc(Nc3ccccc3)nc(N)c2[N+](=O)[O-])CC(C)O1 (stereo not shown)	-22.2
CC(=O)c1ccc(NC(=O)CSc2nc(N3CCOCC3)nc(N3CCOCC3)n2)cc1	-7.67
CCN1CCN(c2ccc(N3CCN(S(=O)(=O)c4cc([N+](=O)[O-])ccc4C)CC3)nn2)CC1	-54.4
NC(Cc1ccc(O)c([N+](=O)[O-])c1)C(=O)O (stereo not shown)	15.2
CCn1c(CS(=O)Cc2ccc(Cl)cc2Cl)nnc1SCc1c(Cl)cccc1Cl (stereo not shown)	-6.78
COC(=O)Nc1ccc(S(=O)(=O)N2CCCCC2)cc1	-4.21
CC(C)(Cc1cc(CC(C)(C)C(=O)O)cc(C(C)(C)C)c1)C(=O)O	10.4
COc1ccc(NC(=O)COc2ccc(C)cc2)c([N+](=O)[O-])c1	7
O=[N+]([O-])/C(C(Cl)=C(Cl)Cl)=C(/Sc1ccccc1)N1CCCCC1	4.71
O=C(NCCN1CCOCC1)/C(=C/c1ccco1)NC(=O)c1ccccc1	-5.48
CC(=O)Nc1nc(C)c(-c2nc3ccc([N+](=O)[O-])cc3[nH]2)s1	13.9
O=C(Cn1cnc2ccccc21)Nc1ccc(C(=O)O)cc1.O=C(O)C(=O)O	-71.4
O=C(CN1C(=O)NC2(CCCCCC2)C1=O)c1ccc(OC(F)F)cc1OC(F)F	-35
Cc1c[nH]c2cccc(OCC(O)CNC(C)(C)C)c12.Cl (stereo not shown)	-8.91
CC(=O)N1CCc2c(sc(NC(=O)C3CCCN3S(=O)(=O)c3cccs3)c2C(N)=O)C1 (stereo not shown)	-2.88

SMILES	hERG current change (%, negative = inhibition) at 10uM [%]
CCc1ccc(OCC(O)CN2CCN(c3ccccc3)CC2)cc1.Cl (stereo not shown)	-60.3
O=C(CSc1nc2ccc(NC(=O)C3CCCCC3)cc2s1)NCC1CCCO1 (stereo not shown)	2.42
Cc1cccc(C)c1OCCCCN1CCCCC1.O=C(O)C(=O)O	-11.8
CCN(CC)CCCN(Cc1cc2cc(OC)ccc2[nH]c1=O)C(=O)Nc1ccccc1	-55.3
CCN1C(=O)N[C@@H](c2ccccc2)C(C(=O)OC)=C1C	-1.67
O=C(NCc1ccccc1)N1CCC(Cc2ccccc2)CC1	10.5
CCCCN(C(=O)c1ccc(Cl)cc1)C1CC2CCC(C1)N2C.Cl (stereo not shown)	-47.4
COc1ccc(OC)c(S(=O)(=O)N2CCC(C(=O)NCc3ccncc3)CC2)c1	16.4
CCc1ccc(S(=O)(=O)N2CCCC(N3CCN(c4ccc(OC)cc4)CC3)C2)cc1 (stereo not shown)	-65.4
CC(c1ccccc1)N1CC(C(=O)O)CC1=O (stereo not shown)	10.7
CCCCCCC1CC(/C(C)=N\NC(N)=O)OC1=O (stereo not shown)	-53
O=C(CSc1nnc(-c2ccncc2)s1)Nc1ccccc1	3.19
CCOc1ccc(C(NC(=O)c2ccco2)c2ccc(OC)c(OC)c2)cc1 (stereo not shown)	-39.9
COc1ccc(CNC(=O)CNC(C)c2ccc(F)cc2)cc1.O=C(O)C(=O)O (stereo not shown)	5.06
C(=N\Nc1nc(-c2ccccc2)cs1)/c1cccs1	18.5
CCOC(=O)N1CCN(C(=O)COc2cccc3c2CCN(Cc2ccccc2C)C3=O)CC1	-40.7
CSCCC(NC(=O)COc1ccccc1)C(=O)N(C)Cc1ccc(F)cc1 (stereo not shown)	-50.3
CCOc1ccc(NC(=O)C2CCN(C(=O)C3CC(=O)N(c4ccc(C)cc4)C3)CC2)cc1 (stereo not shown)	-22.1
C/C(=N\NC(N)=O)c1ccc(Cl)cc1	6.12
O=C(Cn1c(=O)n(CC2CCCO2)c(=O)c2ccccc21)N1CCN(c2ccccc2)CC1 (stereo not shown)	-21.8
O=c1c2ccccc2ncn1CCOCCOc1ccc([N+](=O)[O-])cc1	-64.3
O=C(NC1CC2CCCC(C1)N2C(=O)NCc1ccccc1)C1CC1 (stereo not shown)	4.22
Cc1nnc(NC(=O)CC(CN(C)S(=O)(=O)c2ccccc2)c2ccccc2)s1 (stereo not shown)	-18.7
CCCCOc1ccc(C(=O)NCC(=O)OC2CCOC2=O)cc1 (stereo not shown)	4.84
Cn1c(CNC(=O)c2ccco2)nnc1SCC(=O)Nc1ccc(Br)cc1F	-43.4
NC(=O)c1ccc(N2CCN(S(=O)(=O)c3ccccc3)CC2)c([N+](=O)[O-])c1	-58.7
